Drawing on PubChem BioAssay (NCI), this text covers growth for 14 compounds.

Holding throughout (experiment): NCI-60 one-dose screen, 48 h (100 = growth as untreated, 0 = no growth, -100 = all killed)
Common to all, as to details: 10 µM unless noted

Test [1] concerns NCI-H23 lung.
For test [2], the system named is NCI-H226 lung.
Test [3] has as its system NCI-H322M lung.
Test [4] has as its system HOP-62 NSCLC.
For test [5], the system named is NCI-H460 lung.
The test system of test [6] is NCI-H522 lung.
Test [7] has as its system A549/ATCC NSCLC.
Test [8] concerns 786-0 renal.
Test [9] concerns COLO 205 colon.

This is part of a sample that, as a whole, favours compounds with a hit. Of some 83,000 tested, about 20% had one in any assay.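 Single-concentration screen, 48 h exposure, 96-well plates. Endpoint: percent growth. Below 10 = active.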 Values without a mark were called inactive. Active and inactive are the calls of the source.

Take `CC(C)(C)c1ccc(C(=O)Nc2sc3c(c2C(N)=O)CCC(O)C3)cc1` (stereo unspecified): the growth in test [1] is 66.5%; in test [2], 68.7%; in test [3], 58.1%; in test [4], 63%; in test [5], 17%; in [6], 31.2%. Further, the figures for the growth in test [7], in [8] and in test [9] were 39.6%, 15.4% and 6.84% (active), respectively.
In the case of `O=C(CSc1nnc(-c2ccc(Cl)cc2)n1-c1ccccc1)Nc1cccc(Cl)c1`, the growth in test [1] was 49.5%; in [2], 46.3%; in test [3], 55.5%; in [4], 104%; in [5], 47.9%; in test [6], 69.8%. Moreover, the growth was 25.7% in [7], 28.1% in test [8] and 82.1% in [9].
Turning to `CN1CCC(n2cc(Nc3ncc4c(=O)n(-c5c(Cl)cccc5Cl)cc(Br)c4n3)cn2)CC1`, the growth in test [1] was 8.53% (active); in test [2], 33.9%; in test [3] it was 41.9%; in test [4], 28%; in test [5], 1.23% (active); in test [6] it was -8.22% (active). Moreover, the growth in test [7] was 36.2%; in test [8] it was 20.5%; in [9], 22.5%.
With `COc1cc2nc(Cl)nc(Nc3cccc(C4=Nc5c(N)nc(N)nc5NC(c5ccccc5)C4)c3)c2cc1OC` (stereo unspecified), the growth in [1] is 83.5%; in [2], 86.9%; in [3], 92.9%; in test [4], 39.6%; in [5], 87.4%; in [6], 76.5%. Moreover, the growth in test [7] is 87.5%; in test [8] it was 77.5%; in test [9], 99.8%.
With `N/C(=N\C(N)=N\c1nc2ccccc2s1)c1cccc(F)c1`, the growth in test [1] was 76.5% [5 µM]; in test [2], 90.8% [5 µM]; in test [3], 92.6% [5 µM]; in [4], 81.1% [5 µM]; in [5], 88.7% [5 µM]; in [6], 94.5% [5 µM]. In addition, the growth is 75.9% [5 µM] in test [7], 107% [5 µM] in [8] and 106% [5 µM] in test [9].
As to `c1cc(-c2nc3ccc4[nH]ncc4c3c3c2CCCC3)[nH]n1`, the growth in test [1] was 54.8%; in test [2], 74.9%; in test [3] it was 76.6%; in test [4] it was 68.6%; in test [5] it was 38.8%; in test [6], 30.9%. The growth in [7] was 48.1%; in test [8] it was 64.7%; in test [9], 54.1%.
In the case of `CCCCCc1ccc(S(=O)(=O)Nc2cccc(-c3csc(NC(=O)CCCCCN4CCN(C)CC4)n3)c2)cc1`, the growth was 75.7% in [1]; 88.2% in test [2]; 84.1% in test [3]; 79.4% in [4]; -29.6% (active) in test [5]; 64.3% in test [6]. In addition, the growth in test [7] was 54.4%; in test [8], 44.4%; in test [9] it was -34.3% (active).
In the case of `NC(N)=Nc1ccc(Nc2cccc(Oc3ccc(Cl)c(C(F)(F)F)c3)c2)cn1`, the growth in test [1] is 32%; in test [2], 36.5%; in [3], 52.9%; in test [4], 17.4%; in test [5] it was -71.3% (active); in [6], 18%. The growth in [7] is 19.9%; in test [8] it was 54.3%; in [9] it was -48.7% (active).
Take `CC1(C)NCCC[C@]2(C)[C@H]3C/C(=N\O)C4[C@@H]5C[C@@](C)(CO)CC[C@]5(C)CC[C@@]4(C)[C@]3(C)CC[C@@H]12` (stereo partly specified): the growth was 94.2% in test [1]; 94.3% in [2]; 101% in test [3]; 111% in test [4]; 100% in test [5]; 97.4% in test [6]. Also, the growth was 95.3% in test [7], 98.4% in test [8] and 103% in test [9].
As for `CCNC(=O)N1CCc2cc(OC)c(OCCc3ccc(OC)c(N)c3)cc2C1c1ccc(C)cc1C` (stereo unspecified), the growth in test [1] is 20%; in [2] it was 42.9%; in test [3] it was 40.7%; in test [4], 26.9%; in test [5], 2.6% (active); in [6], -30.2% (active). In addition, the values for the growth in test [7], in [8] and in [9] were 9.14% (active), 13.3% and 13.3%, respectively.
For the compound `CNC(=O)c1cc(Oc2ccc3nc(NC(=O)c4cc(N5CCOCC5)cc(C(F)(F)F)c4)sc3c2)ccn1`, the growth in test [1] was 88.2%; in [2], 85.4%; in [3], 89.4%; in test [4], 89.3%; in test [5] it was 67.5%; in test [6], 81.6%. Besides, the growth in test [7] is 68.5%; in test [8] it was 80.3%; in [9], 94%.
Turning to `COc1ccc(-n2c(SCc3n[nH]c(=S)o3)nc3ccc(Cl)cc3c2=O)cc1`, the growth in test [1] is 99%; in test [2], 77.6%; in [3], 97.6%; in [4] it was 97.2%; in [5], 103%; in test [6], 87.6%. The figures for the growth in test [7], in [8] and in test [9] were 97.7%, 94.1% and 114%, respectively.
`O=C(c1ccc(O)c(C(=O)N2Cc3ccc(OCCC[P+](c4ccccc4)(c4ccccc4)c4ccccc4)cc3C2)c1)N1Cc2cccc(F)c2C1`: the growth in test [1] is 87.3%; in test [2] it was 92.3%; in test [3], 94.3%; in test [4], 102%; in test [5], 69.7%; in test [6] it was 72.9%. Further, the growth was 99.8% in test [7], 98.5% in [8] and 52.3% in test [9].
As to `Cc1cc(C)cc(C(=O)Nc2cccc(C#Cc3cccc4[nH]nc(N)c34)c2)c1`, the growth in test [1] is 76.6%; in [2] it was 67.3%; in test [3], 88.4%; in test [4], 67%; in test [5], 50.7%; in test [6], 23.6%. Also, the results for the growth in test [7], in test [8] and in [9] were 54.8%, 89.9% and 77.9%, respectively.
